Data reported in the supplement of paper PMC8728848.
The entries come from a sample that favours the strongest signals as a whole.

What was measured:
Assay in all cases: glycan array binding signal (z-score within array); higher = stronger binding
Conditions in all cases: glycan notation: IUPAC condensed, linker removed
[1] = biological target: GlcNAc(b1-3)Gal(b1-4)GlcNAc(b1-3)Gal(b1-4)GlcNAc(b1-2)[GlcNAc(b1-3)Gal(b1-4)GlcNAc(b1-3)Gal(b1-4)GlcNAc(b1-6)]Man(a1-6)[GlcNAc(b1-3)Gal(b1-4)GlcNAc(b1-3)Gal(b1-4)GlcNAc(b1-2)Man(a1-3)]Man(b1-4)GlcNAc(b1-4)[Fuc(a1-6)]GlcNAc
Outline: (§1)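 Glycan array data were curated from 3228 arrays in the Consortium for Functional Glycomics database and kept only where the protein sequence was available. Glycan names were converted to IUPAC-condensed notation, and columns mapping to the same glycan were averaged. The binding signal is a within-array Z-score, averaged across arrays of the same protein sequence at different concentrations or buffers and across linkers. Negative Z-scores can be read as non-binding.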

[2] = biological target: GlcNAc(b1-4)GlcNAc(b1-4)GlcNAc
Outline: as §1

[3] = biological target: Kdn(a2-3)Gal(b1-4)[Fuc(a1-3)]GlcNAc
Outline: as §1

[4] = biological target: Man(a1-2)Man(a1-6)[Man(a1-3)]Man(a1-6)[Man(a1-2)Man(a1-2)Man(a1-3)]Man
Outline: as §1

[5] = biological target: Man(a1-3)[Man(a1-6)]Man(a1-6)[Man(a1-3)]Man
Outline: as §1

[6] = biological target: Neu5Ac(a2-3)Gal(b1-3)GlcNAc(b1-3)GalNAc
Outline: as §1

[7] = biological target: Neu5Ac(a2-3)Gal(b1-3)[Fuc(a1-4)]GlcNAc(b1-3)Gal(b1-3)[Fuc(a1-4)]GlcNAc
Outline: as §1

[8] = biological target: Neu5Ac(a2-3)Gal(b1-4)GlcNAc(b1-2)[Neu5Ac(a2-3)Gal(b1-4)GlcNAc(b1-4)]Man(a1-3)[GlcNAc(b1-4)][Neu5Ac(a2-3)Gal(b1-4)GlcNAc(b1-2)[Neu5Ac(a2-3)Gal(b1-4)GlcNAc(b1-6)]Man(a1-6)]Man(b1-4)GlcNAc(b1-4)GlcNAc
Outline: as §1

[9] = biological target: Neu5Ac(a2-3)Gal(b1-4)[Fuc(a1-3)]GlcNAc(b1-3)GalNAc
Outline: as §1

Neu5Ac(a2-3)GalNAc = biological target: Neu5Ac(a2-3)GalNAc
Outline: as §1

[10] = biological target: Neu5Ac(a2-3)[GalNAc(b1-4)]Gal(b1-4)Glc
Outline: as §1

[11] = biological target: Neu5Ac(a2-6)Gal(b1-4)GlcNAc(b1-2)Man(a1-3)[GlcNAc(b1-4)][Neu5Ac(a2-6)Gal(b1-4)GlcNAc(b1-2)Man(a1-6)]Man(b1-4)GlcNAc(b1-4)GlcNAc
Outline: as §1

[12] = biological target: Neu5Ac(a2-6)Gal(b1-4)GlcNAc(b1-2)[Neu5Ac(a2-6)Gal(b1-4)GlcNAc(b1-4)]Man(a1-3)[GlcNAc(b1-4)][Neu5Ac(a2-6)Gal(b1-4)GlcNAc(b1-4)Man(a1-6)]Man(b1-4)GlcNAc(b1-4)GlcNAc
Outline: as §1

[13] = biological target: Neu5Ac(a2-6)Gal(b1-4)GlcNAc(b1-3)Gal(b1-4)GlcNAc(b1-2)Man(a1-3)[Neu5Ac(a2-6)Gal(b1-4)GlcNAc(b1-3)Gal(b1-4)GlcNAc(b1-2)Man(a1-6)]GalNAc
Outline: as §1

[14] = biological target: Neu5Ac(a2-6)Gal(b1-4)GlcNAc(b1-3)Gal(b1-4)GlcNAc(b1-3)Gal(b1-4)GlcNAc
Outline: as §1

[15] = biological target: Neu5Ac(a2-6)Gal(b1-4)GlcNAc(b1-3)GalNAc
Outline: as §1

[16] = biological target: Neu5Ac(b2-6)Gal(b1-4)GlcNAc
Outline: as §1

B1: SP8524D-bot-399-27-399 (Bacteroides ovatus) (protein)
chain: DAKYDTLDTHAYIEEALSSTSQKVTVQATGESFTTLNVHLSNLSSTDNHYKLVTDQSVLDTYNHINGTGYIMLPKDYYTLPETITVKAGQYAADALSIALKAFSQEMMKSGESYALPVKLVLQDGSISPMENTGTFVILAESIIEFSAPMFVGAPSLKANKFTESPETYSQYTIEVRFQVANTADRDRAVFKNGGDDANFILLRFEDPQSDNENYKAHSLVQIVGRNRLYLNPSNSFKPNEWQHLALVCDGSNYRLYINGVDSGVLSIPTGATTFSDVNWFCLGDDSYSRWGNCKILMSEARIWSVVRSASQIQNNMTQVSPKSVGLEAYWRFNEGQGNVFEDATGKGHTLTTSATPTWIDGILSTDKSTEWK
glycan array binding signal (z-score) [1]: 1.11
glycan array binding signal (z-score) [2]: -0.187
glycan array binding signal (z-score) [3]: 0.119
glycan array binding signal (z-score) [4]: -0.455
glycan array binding signal (z-score) [5]: 0.159
glycan array binding signal (z-score) [6]: -0.628
glycan array binding signal (z-score) [7]: 0.014
glycan array binding signal (z-score) [8]: -0.648
glycan array binding signal (z-score) [9]: 0.96
glycan array binding signal (z-score) (Neu5Ac(a2-3)GalNAc): -0.038
glycan array binding signal (z-score) [10]: 0
glycan array binding signal (z-score) [11]: 0.589
glycan array binding signal (z-score) [12]: 0.44
glycan array binding signal (z-score) [13]: 0.437
glycan array binding signal (z-score) [14]: -0.075
glycan array binding signal (z-score) [15]: -0.138
glycan array binding signal (z-score) [16]: -0.048
